The source of these data is ChEMBL document CHEMBL3988442, “University of Dundee, Small-Polar-MMV Screening Library” (2021).

Out of some 48,000 compounds screened, about 13,000 (27%) showed an effect of 50% or more. Some of the results follow.

The experiment deals with Wolbachia pipientis. The experiment can be described thus: Anti-Wolbachia Cell-Based Screen. Format: functional. Conditions: 5 µM. Set-up: scale not given: in the data most compounds retested in dose-response had high values.
Consider `O=C(O)C(F)(F)F.O=C(O)C(F)(F)F.c1cncc(N2CCCC3(CCN(CCN4CCCC4)CC3)C2)c1`, for which the “Percent Effect” value worked out at 112%.
For `NC(=O)c1cccc(CCNCc2cnc(-c3cccs3)s2)c1`, the “Percent Effect” value was -4.854%.
Regarding `CC(C)(C)C(NC(=O)CCS(C)(=O)=O)c1ccc(F)cc1F` (centres undefined), the “Percent Effect” value is on record as 7.431%.
Next, `CC(C)c1cc(N2CCC(NS(C)(=O)=O)CC2)n2nccc2n1`: -0.6269%; `Cc1occc1C(=O)NCC1OCCc2cn(C)nc21.O=C(O)C(F)(F)F` (centres undefined): 115.2%; `CNc1cc(-c2nc(CCN3CCCC3=O)no2)ccn1`: 8.6%.
Next, `CC(=O)N1CCN(C(=O)c2c(Cl)c3ccccc3n2C)CC1`: 8.743%; `CNS(=O)(=O)c1cc(C(=O)N(C)Cc2sccc2C)c(C)o1`: -10.4%; `CC(Cn1cccn1)NC(=O)NCc1ccoc1` (centres undefined): 138.9%.
The value for `CCCc1nnc(N2CCN(c3ccccc3OCC)CC2)o1` was 99.15%; that for `Cc1nc(CN2CCN(C(=O)c3ccn(C)c(=O)c3)CC2)cs1` was 11.68%.
With `Cc1nc(C(C)NC(=O)COc2ccc(F)cc2)n[nH]1` (centres undefined), the “Percent Effect” value is -12.19%.
The value for `CCN(CC)CCNC(=O)CCc1c(C)nn(-c2ccccc2Br)c1C` was 111.1%.
For the compound `Cc1nc(C2CCN2c2ncccn2)cc(N(C)C)n1` (centres undefined), the “Percent Effect” value turned out to be 87.93%.
Next, `c1cnn(Cc2nnc3n2CCCN(c2nccs2)C3)c1`: -8.945%; `O=C1CC2(CCN(Cc3ccc(C(F)(F)F)nc3)CC2)CN1`: -10.7%.
As to `CNC(=O)Cc1noc(Cc2cccc(Br)c2)n1`, the “Percent Effect” value is given as 1.573%.
Next, `COc1ccc(CN2CCOC[C@H](Oc3cccnc3)C2)cc1`: -13%; `CC(=O)N1CCCCCC1C1CCN(Cc2nc(C(C)C)no2)CC1.Cl` (centres undefined): 9.412%; `CC(C)(C)c1ncc(C(=O)N2CCN(C(=O)c3ccc[nH]3)CC2)c(O)n1`: -10.28%.
Regarding `CCc1noc(CN2CCCC(Cn3nc(C)nc3C)C2)n1` (centres undefined), the “Percent Effect” value is 134.9%.
The value for `CN1CC(c2ccccc2)C2(CCN(C(=O)c3ccc[nH]3)CC2)C1=O` (centres undefined) was -2.349%.
With `Cc1ccc(CN2CC[C@H]3CO[C@H](CN(C)Cc4ccco4)[C@H]3C2)s1.O=C(O)C(F)(F)F.O=C(O)C(F)(F)F`, the “Percent Effect” value is 10.16%.
For the compound `Cc1n[nH]cc1CNCc1ccnc(OCC(F)(F)F)c1.Cl`, the “Percent Effect” value came out at -12.37%.
The value for `CS(=O)(=O)NC1CCN(C(=O)c2cc3ccccc3s2)C1` (centres undefined) was -26.49%; that for `CC(C)N1CCOCC2(CN(Cc3cccs3)CCO2)C1.O=C(O)C(F)(F)F.O=C(O)C(F)(F)F` (centres undefined) was 7.639%.
The value for `CS(=O)(=O)N1CCN2C(=O)N(C3CCOCC3)C[C@H]2C1` was -10.83%; that for `CCO[C@@H]1CC[C@H]2[C@H]1OCCN2S(=O)(=O)C1CC1` was 110.7%.
Next, `CS(=O)(=O)NC[C@H]1OC[C@@H](NC2CCC(F)(F)CC2)[C@@H]1O`: -4.949%; `COC1COC2(CCN(CC3CCOCC3)CC2)C1.O=C(O)C(F)(F)F` (centres undefined): 105.7%; `CN(C(=O)C1CCOCC1)[C@@H]1CCC[C@@H](N2CCOCC2)[C@@H]1O`: 124.2%.
`CC(C)CCN1CCc2cc(C(=O)N(C)C)c(NCC3CC3)nc2CC1.O=C(O)C(F)(F)F.O=C(O)C(F)(F)F`: the “Percent Effect” value is recorded as 98.43%.
Next, `Cc1nccn1-c1cc(CNC(=O)COCC2CC2)ccn1`: -10.58%; `CC(=O)N1CCCC1c1cccc(NCc2ccccc2F)n1` (centres undefined): 111.2%; `COc1ccccc1CC(C)N(C)S(C)(=O)=O` (centres undefined): 9.665%.
For `Cc1ccc(NC(=O)Nc2cnc(N3CCN(C)CC3)nc2)c(Cl)c1`, the “Percent Effect” value is reported as -7.625%.
The value for `Cc1nc(CNC(=O)CC2C(=O)NCCN2Cc2ccccc2C)n[nH]1` (centres undefined) was 4.07%; that for `Cc1cnn(CC2CCCN2CC(=O)N(C)Cc2ccco2)c1` (centres undefined) was -7.327%; that for `O=CO.c1cc2nccc(CC3CCCN(Cc4c[nH]cn4)CC3)c2cn1` (centres undefined) was 92.48%.
The value for `C1CCC(NCCN2CCOCC2)C1` was -5.882%; that for `CCc1c(C(=O)N2CCCC(N(C)C)C2)cnn1C(C)(C)C` (centres undefined) was 105.9%.
The value for `C=C(C)CN1CCC(NC(=O)NCCc2cccc(C(N)=O)c2)CC1` was -8.268%.
For the compound `Cc1nc(C2CCCN(c3ncc(Br)cn3)C2)no1` (centres undefined), the “Percent Effect” value is recorded as -7.201%.
Consider `O=C(NC1CC1)[C@@H]1CCO[C@@H]2CCN(C3CCOCC3)C[C@H]21.O=C(O)C(F)(F)F`, for which the “Percent Effect” value was -6.605%.
Next, `CN(C)CCCN1CC2(CCN(C(=O)C3(C)CCCCO3)CC2)OC1=O` (centres undefined): 3.267%; `COC(=O)C(C)(C)NC(=O)C1CC(=O)N(C2CCCC2)C1` (centres undefined): 4.73%.
Next, `CC(=O)N1C[C@@H]2C(=O)N(C)C3(CCN(C(=O)C(C)C)CC3)[C@@H]2C1`: -11.94%; `CCC1=N[C@@]2(CC[C@@H]3CN(C(=O)NC(C)C)C[C@@H]32)C(=O)N1C`: -5.226%; `O=C(O)C(F)(F)F.O=C([C@H]1CC[C@@H]2[C@@H](CCN2C2CCCCC2)O1)N1CCOCC1`: 120.9%.
